From PubChem BioAssay AID1347076 (National Center for Advancing Translational Sciences (NCATS), 2019)
Hit rate of the full screen: of about 400,000 compounds, about 13,000 (3.2%) were called active. Another 18% or so got no clear call; they are omitted. The sample holds actives, similar compounds and a random draw of the others, so the mix is not that of the screen. Values without a mark were called inactive. Calls come from the whole dose curve; as a rule, active = well fitted cell-killing curve with a large enough effect; inconclusive = small, poorly fitted or top-dose-only effect, or effect the other way; inactive = flat fitted curve, though single readings scatter.

Assay: qHTS assay for MDR1-selective chemotherapeutics: Primary screen using the drug-selected MDR subline cells KB-V1; note: nearly all actives have a fitted effect of over 60% in size
Conditions: KB-V1 MDR cells viability, CellTiter-Glo, 72 h; series mostly up to 46.1 µM; activity change, negative = cytotoxicity: at the top concentration
In short: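 Readout: CellTiter-Glo luminescence, 10 min after addition. Cells: KB-V1 MDR subline, 72 h at 37 degrees C with compound. Analysis: corrected, normalized data fitted to concentration-effect curves.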
% is set by controls: 0 for no effect and ±100 for the full control effect; potency is the fitted concentration of half-maximal effect.

Structure (SMILES)	activity change, negative = cytotoxicity	Potency
CC(C)c1ccc(CC(=O)N2CCC2(C)C(=O)NS(=O)(=O)c2ccc(C(C)(C)C)cc2)cc1 (stereo not drawn)	5.43%	–
O=C(C=CC(=O)Nc1ccc(F)cc1F)Nc1ccc(F)cc1F	1.29%	–
Cc1ccc2nc(-c3ccc(O)cc3)c(Nc3ccc4c(c3)OCO4)n2c1	12.8%	–
COc1ccc(CCNC(=O)COC(=O)Cc2ccccc2F)cc1	0%	–
Cc1ccc(C(=O)c2coc3ccc(O)c(CN(C)C)c23)cc1	6.06%	–
CCOC(=O)C1=C(C)Nc2nc3ccccc3n2C1c1cccs1 (stereo not drawn)	–	3.26 µM (active)
Cc1ccc(CC2CC(=O)N(c3cc(C)ccc3C)C2=O)cc1 (stereo not drawn)	-2.95%	–
Cc1ccc(C(=O)NCCNC(=O)c2cnccn2)cc1	-5.06%	–
CC(=O)Nc1cc(-c2ccc(N3CCN(C)CC3)cc2)cn2c(-c3cccc(C(=O)N(C)C)c3)cnc12	6.38%	–
COc1cccc(/C=N/NC(=O)c2cccc([N+](=O)[O-])c2)c1OS(=O)(=O)c1ccc(C)cc1	–	16.4 µM (active)
Cc1ccc(-c2cnc(C(O)c3cc(Cl)cc(Cl)c3)[nH]2)cc1 (stereo not drawn)	-1.01%	–
C[C@]1(C(=O)NCCc2c[nH]c3ccccc23)C=C[C@@H](Cc2ccccc2)N1C(=O)c1ccccc1	-0.929%	–
COC(=O)C[C@H]1C[C@@H]2c3cc(NC(=O)Nc4ccccc4)ccc3O[C@@H]2[C@@H](CO)O1	12.4%	–
O=C(OC12CC3CC(CC(C3)C1)C2)c1ccc(NCc2cc(O)ccc2O)cc1	–	14.6 µM (active)
CCCNC(=O)C1(C)CCCN(Cc2c(C)nn(-c3ccccc3)c2C)C1 (stereo not drawn)	4.98%	–
Cn1c(=N)n(CC(O)c2ccccc2)c2ccccc21 (stereo not drawn)	0.812%	–
COC(=O)c1ccc(Cn2c(SCC(=O)N(C)c3ccccc3)nc3ccccc32)cc1	4.47%	–
Cc1ccc(F)c(S(=O)(=O)NC(=O)C2(C)CCN2C(=O)c2ccco2)c1 (stereo not drawn)	2.85%	–
COc1cc(CN2CCC(C(N)=O)CC2)ccc1OCc1ccccc1	4.51%	–
COc1ccc(-c2noc(CSc3nc(C)cc(=O)[nH]3)n2)cc1OC	0%	–
CCCC(=O)N1CCC1(C)C(=O)NCc1ccc(SC)cc1 (stereo not drawn)	-29.3%	–
C[C@H]1COc2cc(N3CCSCC3)ccc2S(=O)(=O)N1	3.82%	–
COC(=O)c1ccc2nc(-c3cccc(Br)c3)c(Cc3ccc(OC)cc3C)n2c1	-3.51%	–
COc1ccc(CNS(=O)(=O)c2cc(-c3cc(C)no3)ccc2C(C)C)cc1	–	13 µM (active)
Cc1ccc(S(=O)(=O)/N=C(/Nc2ccccn2)c2ccc(Cl)cc2)cc1	-13.7%	–
Cc1ccc(NC(=O)Cn2cnc3nc4c(cc3c2=O)CCCC4)cc1Cl	-1.83%	–

Structure (SMILES)	activity change, negative = cytotoxicity	Potency
COc1ccnc2c1c(=O)n(Cc1cccc(F)c1)c(=O)n2C	-0.196%	–
O=C(Nc1ccc(Cl)cn1)c1ccccc1-c1ccccc1	-17.1%	–
CN(C)c1ccc(/C=C/c2sc3ccccc3[n+]2CCCCBr)cc1	-5.39%	–
O=C(NCC(F)(F)F)c1ccc(S(=O)(=O)NCCc2ccc3c(c2)OCCO3)cc1	-0.75%	–
CCOc1cc(-c2nnc(SCC(=O)NC3CCCCC3)nc2-c2ccc(OC)c(OCC)c2)ccc1OC	2.67%	–
COc1ccc(C/C(N)=N/OC(=O)c2ccco2)cc1OC	-7.55%	–
Cc1c(C(=O)NC2CCCCC2)oc2ccccc12	-17.7%	–
FC(F)(F)c1cccc(N/N=C/c2ccccc2)c1	-6.67%	–
CN(C)S(=O)(=O)c1cccc(NC(=O)Cc2ccsc2)c1	5.23%	–
CC(C)N1C(=O)c2ccccc2NC(=O)C1C(=O)NCc1cccs1 (stereo not drawn)	7.86%	–
Cc1ccc(S(=O)(=O)N2CC[C@H]3[C@@H](C2)C(=O)C[C@@H](c2ccccc2)N3S(=O)(=O)c2ccc(C)cc2)cc1	9.68%	–
Cc1nn(-c2ccccc2)nc1C(=O)OCC(=O)N1CCCCC1C (stereo not drawn)	–	23.1 µM (active)
C/C(=N\NC(=O)CNc1cccc2ccccc12)c1ccc(Br)s1	-2.25%	–
CCCn1nc(NS(=O)(=O)c2ccc(F)cc2)c2cc3ccccc3nc21	14.6%	–
CCOC(=O)CSc1nnc(-c2cccc(Br)c2)o1	17.9%	–
CCCOc1ccccc1C1CC(=O)Nc2cc3c(cc21)OCO3 (stereo not drawn)	–	4.61 µM (active)
CCC(C)NC(=O)c1ccccc1NC(=O)c1ccccc1N(C)S(C)(=O)=O (stereo not drawn)	0%	–
Cc1cc2nc(NC(=O)c3ccc(S(=O)(=O)N4CCOCC4)cc3)sc2cc1C	0%	–
COc1ccc(-c2cc(C(=O)N3CCN(c4ccc(F)cc4)CC3)no2)cc1	–	18.4 µM (active)
CC(C)NC(=O)C1CCC(Cn2c(=O)c3sccc3n(Cc3ccc(F)cc3)c2=O)CC1 (stereo not drawn)	14.1%	–
O=C(c1ccc(S(=O)(=O)N2CCCC2)cc1)N1CCN(c2ccccc2F)CC1	-7.58%	–
CCN1C(=O)[C@H]2[C@@H](c3ccc(C(F)(F)F)cc3)N[C@]3(CCCN(Cc4ccc(Br)cc4)C3=O)[C@H]2C1=O	-9.24%	–
C=CCNC(=O)c1ccc2nc(-c3ccco3)c(-c3ccco3)nc2c1	-3.16%	–
Cc1ccc(Oc2c(C(F)(F)F)oc3c(CN4CCCCC4)c(O)ccc3c2=O)cc1	-0.449%	–
Cn1nc(N)c2ncc(C(Cl)(Cl)Cl)nc21	16.9%	–
CC(C)C[C@H]1CNC(=O)C(=O)N1C[C@@H]1CCCN1C[C@H](Cc1ccccc1)N1C[C@H](CC(C)C)N(CC2CCCCCC2)C(=O)C1=O	1.82%	–

Structure (SMILES)	activity change, negative = cytotoxicity	Potency
Cc1ccc(C)c(N2CCN(C(=O)Cn3ncc4c(=O)oc5ccc(C)cc5c43)CC2)c1	6.55%	–
CC(OC(=O)c1cccc(S(=O)(=O)N2CCOCC2)c1)C(=O)NCC1CCCCC1 (stereo not drawn)	2.96%	–
CC1=C(C(=O)NC2CC(C)(C)Cc3c2cnn3-c2ccc(C)cc2)OCCO1 (stereo not drawn)	-14.9%	–
OC[C@@H]1CN(C2CCCC2)C[C@H](n2cnc3c(NC4CCC4)ncnc32)O1	19.1%	–
CC1(c2cccc(N)c2)OCCO1	14.4%	–
COc1ccc(C)cc1S(=O)(=O)N1CCN(S(=O)(=O)c2cc(C(=O)O)ccc2C)CC1	-2.45%	–
Cc1nnc(C)n1-c1ccc(C(=O)Nc2cccc(Br)c2)cc1	7.83%	–
O=C(Nc1ccccn1)c1sc2ccc([N+](=O)[O-])cc2c1Cl	-9.59%	–
Cc1cc(C(=O)CCC(=O)NNC(=O)c2ccccc2O)c(C)s1	-7.24%	–
CC(=O)Nc1cccc(-c2ccnc3c2CC(C)(C(=O)NCc2ccco2)O3)c1 (stereo not drawn)	-1.06%	–
CCc1ccc(-n2nc(C)c3c(C)cc(=O)n(CC(=O)Nc4ccc(F)cc4C)c32)cc1	2.18%	–
O=C1CCC(=O)N1CCC(=O)N(C(=O)NC1CCCCC1)C1CCCCC1	-20.2%	–
C=CCOc1ccccc1/C=N/NC(=O)Cc1ccccc1	-7.11%	–
CC(Oc1ccc(Br)cc1)C(=O)NCC(c1ccco1)N1CCCCC1 (stereo not drawn)	–	14.6 µM (active)
Cc1cc(C)cc(NC(=O)CCS(=O)(=O)c2cc3c4c(c2)CCN4C(=O)CC3)c1	0%	–
CC(=O)Nc1ccc(SCC(=O)Nc2ccccc2Oc2ccccc2)cc1	–	4.61 µM (active)
CCCNC(=O)C1(C)CCN1C(=O)C1(c2ccccc2)CC1 (stereo not drawn)	-1.84%	–
CCc1nc2c(OCc3ccc(C(=O)OC)cc3)cccn2c1N(C)C(=O)C(C)C	0.64%	–
O=C(Nc1ccc2c(c1)CCC2)c1cccc(S(=O)(=O)Nc2ccccc2Cl)c1	–	20.6 µM (active)
Cc1cc([N+](=O)[O-])ccc1NCc1cccc([N+](=O)[O-])c1	-4.27%	–
COc1cccc(CNS(=O)(=O)c2ccc3c(c2)CC(C)N3C(C)=O)c1 (stereo not drawn)	-12.7%	–
O=C(CSc1nnc2scc(-c3ccc(F)cc3)n12)NCc1ccco1	-5.87%	–
Cc1ccc(-c2cnc(C(O)c3cccc(C)c3C)[nH]2)cc1 (stereo not drawn)	0.531%	–
COc1ccc(C)cc1N(CC(=O)N1CCCC1)S(=O)(=O)c1ccccc1	-5.7%	–
CCOC(=O)N1CCN(C(=O)C[C@@H]2C[C@@]3(C(=O)OC)CC(C)(C)CC=C3N(Cc3ccco3)C2=O)CC1	-19.3%	–
COc1ccc(-c2nc3c4ccccc4n(CC(=O)Nc4ccc(C(C)=O)cc4)c(=O)n3n2)cc1	17.9%	–

Structure (SMILES)	activity change, negative = cytotoxicity	Potency
COc1ccc(CCNC(=S)N2CCN(S(=O)(=O)c3ccc(Cl)cc3)CC2)cc1	4.6%	–
O=C1CCCC2=C1[C@@]1(CCC(c3ccccc3)C1)N=C(Nc1nc3ccccc3o1)N2 (stereo partly drawn)	–	inactive
CC[C@]1(O)CC2CN(CCc3c([nH]c4ccccc34)[C@@](C(=O)OC)(c3cc4c(cc3OC)N(C=O)[C@H]3[C@@](O)(C(=O)OC)[C@H](OC(C)=O)[C@]5(CC)C=CCN6CC[C@]43[C@@H]65)C2)C1 (stereo partly drawn)	–	20.6 µM (active)
CNc1cncc(-c2cccc(C(=O)N3CCOCC3)c2)n1	4.04%	–
COCCCNC(NC(=O)c1ccc(C)cc1)C(Cl)(Cl)Cl (stereo not drawn)	–	20.6 µM (active)
Cc1cccc(-n2c(SCC(N)=O)nc3c(c2=O)C2(CCCCC2)Cc2ccccc2-3)c1	–	18.4 µM (active)
CCC(=O)N1CCC(C)(C(=O)Nc2cc(OC)c(OC)c(OC)c2)C1 (stereo not drawn)	5.6%	–
COc1ccc(C(=O)Nc2ccc(N3CCC(C)CC3)cc2)cc1Br	7.59%	–
Nc1c(C(=O)Nc2ccc3c(c2)OCCO3)nnn1Cc1ccccc1	-12.8%	–
O=C(NC1CCN(Cc2ccccc2)CC1)c1cc(Br)c(Br)[nH]1	-26.5%	–
Cc1cc(F)ccc1NS(=O)(=O)c1ccc(-n2cccn2)cc1	-19.7%	–
CCCCc1c(-c2ccc(Br)cc2)ncn1CCc1ccccc1OC	–	20.6 µM (active)
COC(=O)c1c(-c2cccs2)csc1NC(=O)CSc1ncnc2sc(C)c(C)c12	–	18.4 µM (active)
COc1ccc(Cl)cc1NC(=O)CN(C)C(=O)c1cn(-c2ccccc2)nc1-c1cccs1	-11%	–
C=CC[n+]1c(-c2ccc(C)cc2)csc1NNC(=O)Nc1ccccc1	–	14.6 µM (active)
COc1ccc(C(CCNCc2ccccc2F)c2ccc(F)cc2)cc1 (stereo not drawn)	–	14.6 µM (active)
CCCc1nc2c3ccccc3ccn2c1Cc1ccccc1C(F)(F)F	20.4%	–
CCn1ncc(C2=NOC(C(=O)N3CCN(c4ccccc4)CC3)C2)c1C (stereo not drawn)	-4.05%	–
O=C(Nc1cccc(Cl)c1)c1cc([N+](=O)[O-])ccc1N1CCN(CCO)CC1	-0.872%	–
CCCC(=O)N1CCC1(C)C(=O)Nc1ccc(-n2cncn2)cc1 (stereo not drawn)	5.17%	–
COC(=O)c1ccc2nc(-c3ccc(OC)c(OC)c3)c(Cc3ccccc3)n2c1	-3.03%	–
O=S1(=O)CC(N2CCSCC2)CN1Cc1cn(Cc2cccc(Cl)c2)nn1 (stereo not drawn)	12.2%	–
O=C(COC(=O)c1cncc(Br)c1)Nc1ccc(S(=O)(=O)N2CCOCC2)cc1	19.1%	–
COc1ccc(Cn2c(=O)oc3ccccc32)cc1	1.97%	–
CC1=C(C(=O)Nc2ccccc2)C(c2cccs2)C(C#N)=C(SCC#N)N1 (stereo not drawn)	-9.02%	–
